Drawing on PubChem BioAssay (NCATS), this text covers max response, outcome and Potency for 32 compounds.

“And” between values parts separate entries of the source, which are not always exact repeats. Equal entries are not always repeated. Inconclusive results are not listed. Values without a mark were called inactive. The source made the active and inactive calls. The call rests on the fitted dose curve; in most records, active means well fitted inhibition curve with a large enough effect; inconclusive means small, poorly fitted or top-dose-only effect; inactive means flat fitted curve, though single readings scatter.

One test has as its system CRL-7250. Put plainly: Cytotoxic Profiling of Annotated Libraries Using Quantitative High-Throughput Screening (AID 1296008). Further: potency means the concentration at half of the fitted maximal effect. On max response: on the % scale 0 is the no-effect control and ±100 the full control effect. The conditions noted are these: Five cell lines viability, CellTiter-Glo ATP luminescence, 48-72 h; max response: active compounds read low. The method in brief:
(§1)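 Cytotoxicity was measured as CellTiter-Glo ATP luminescence, read after 10 min at room temperature. Compound treatment of the cells lasted 48 or 72 hr at 37 degrees Celsius in a qHTS format.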
On the technique in general: Cellular ATP, detected with luciferase, serves as a proxy for viable cell number.

The test system of test [1] is HaCat. Described as above. The conditions noted are these: Five cell lines viability, CellTiter-Glo ATP luminescence, 48-72 h; max response: active compounds read low. Put shortly: as §1
The test system of the next test is KB-3-1. Described as above. The conditions noted are these: Five cell lines viability, CellTiter-Glo ATP luminescence, 48-72 h; max response: active compounds read low. Put shortly: as §1
The test system of a further test is NIH3T3. The test is described as above. Conditions: Five cell lines viability, CellTiter-Glo ATP luminescence, 48-72 h; max response: active compounds read low. The method in brief:
as §1

The subject of test [2] is HACAT. Put plainly: qHTS assay to identify novel small-molecules to repurpose for Merkel cell carcinoma treatment (AID 1296009). The conditions noted are these: MCC and control cell lines, CellTiter-Glo viability, 72 h; at 44.8 µM (top of the series) unless noted. Put shortly: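 Cell viability measured by CellTiter-Glo following 72 hr compound treatment at 37 degree celsius, with NPC and MIPE libraries tested in 8- and 11-point concentration series.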
A general note: In qHTS, concentration-response curves come from the screen itself.
Further: nearly all actives have a fitted effect of over 60% in size.

For the compound `CC(C)CCNc1ncccc1C(=O)N1CCN(Cc2ccccc2)CC1`, the max response in the test with CRL-7250 is -4.32%; in the test with HaCat [1], 1.63%; in the test with KB-3-1 it was 4.22%; with NIH3T3, 2.66%.
Turning to `NS(=O)(=O)c1ccc(N2CCN(CC[C@@H]3OCCc4ccccc43)CC2)cc1`, the max response in the test with CRL-7250 was -8.79%; in the test with HaCat [1] it was -12.7%; with KB-3-1 it was -10.3%; with NIH3T3 it was -0.981%.
For the compound `CCc1c(Cl)c(O)c(Cl)c(O)c1C(=O)O[C@H]1[C@H](O)[C@H](OC)[C@H](OC/C2=C\C=C\C[C@H](O)/C(C)=C\[C@H](CC)[C@@H](O[C@@H]3OC(C)(C)[C@@H](OC(=O)C(C)C)[C@H](O)[C@@H]3O)/C(C)=C/C(C)=C/C[C@@H]([C@@H](C)O)OC2=O)O[C@@H]1C`, the call in the test on CRL-7250 and with NIH3T3 was inactive. Moreover, the max response was -22.3% with HaCat [1] and -8.77% in the test on KB-3-1.
Turning to `O=C(O)CCc1nccc2c1[nH]c1ccccc12`, the max response was -19.9% in the test with CRL-7250, 3.67% in the test with HaCat [1] and -2.87% in the test with NIH3T3. The call in the test on KB-3-1 was inactive.
As to `O=C(Nc1ccc(N2C(=O)[C@@H]3[C@H](C2=O)[C@@H]2C=C[C@H]3C2)c(Cl)c1)c1ccccn1`, the max response in the test on CRL-7250 was -25.2%; in the test on HaCat [1] it was -18.9%; in the test on KB-3-1, -24.5%; in the test on NIH3T3 it was -23.8%.
On to `CC(C)(C)OC(=O)c1ncn2c1C(C)(C)Nc1ccccc1-2`, for which the compound was classed as inactive with CRL-7250. The max response is 2.2% in the test with HaCat [1], 0.574% in the test on KB-3-1 and 0.0612% in the test on NIH3T3.
Consider `Cc1cccc(-c2[nH]ncc2-c2ccc(F)c(-c3cnn(CCO)c3)c2)n1`, for which the max response in the test on CRL-7250 is -17.9%; in the test with HaCat [1] it was 3.16%; in the test on KB-3-1, -8.92%; in the test with NIH3T3, -23.9%.
For `C=C[C@H](/C=C\c1ccc(O)cc1)c1ccc(O)cc1`, the max response in the test with CRL-7250 was -3.27%; in the test with HaCat [1], 1.54%; in the test on KB-3-1, -11.7%. In addition, in the test on NIH3T3, the compound was classed as inactive.
Regarding `O=C(Nc1ccccc1C(=O)NC1CCCCNC1=O)c1cc2ccccc2s1` (centres undefined), the compound was called inactive in the test on CRL-7250. Moreover, the max response in the test on HaCat [1] was 4.7%; with KB-3-1, -2.87%; with NIH3T3, 4.3%.
In the case of `C[C@@H]1O[C@@H](O[C@H]2[C@@H](OC(=O)[C@]34CCC(C)(C)CC3C3=CCC5[C@@]6(C)C[C@H](O)[C@H](O[C@@H]7O[C@H](CO)[C@@H](O)[C@H](O)[C@H]7O[C@@H]7OC[C@@H](O)[C@H](O)[C@H]7O)[C@@](C)(C(=O)O)C6CC[C@@]5(C)[C@]3(C)CC4)OC[C@H](O)[C@@H]2O)[C@H](O)[C@H](O)[C@H]1O[C@@H]1OC[C@@H](O)[C@H](O)[C@H]1O` (some centres undefined), the max response with CRL-7250 was 4.52%; in the test on HaCat [1] it was -2.16%; in the test on NIH3T3, 1.11%. Also, in the test with KB-3-1, the Potency was 2.45 µM (active).
For `COc1c2c(c(C)c3c1C(=O)OC3)O[C@@]1(C)C[C@@H](OC(C)=O)[C@]34O[C@](OC)(CC[C@]3(C)[C@H]1C2)OC4(C)C`, the max response was -3.21% with CRL-7250, -9.22% with HaCat [1], 1.98% in the test on KB-3-1 and 4.28% with NIH3T3.
Regarding `Cn1cc(C2=C(c3coc4ccccc34)C(=O)NC2=O)c2cc(Br)ccc21`, the values for the max response in the test on CRL-7250 and in the test with HaCat [1] were 2.54% and 3.32%, respectively. The compound was called inactive with KB-3-1 and in the test on NIH3T3.
`CC1(CO)CC(O)[C@]2(C(=O)O)CCC34CC3(C=CC3[C@]5(C)C(CC[C@]34C)C(C)(CO)[C@@H](O)[C@H](O)[C@@H]5O)C2C1` (some centres undefined): the figures for the max response in the test on CRL-7250, in the test on HaCat [1] and in the test on NIH3T3 were -11.7%, -0.72% and -3.3%, respectively. For the same compound, the compound was classed as inactive with KB-3-1.
Regarding `CC(=O)NCc1cccc(OC[C@@H](O)CNCCc2ccc(NS(=O)(=O)c3ccccc3)cc2)c1`, the max response in the test on CRL-7250 was -6.68%; with HaCat [1], -3.13%; with KB-3-1 it was -5.62%. Moreover, in the test with NIH3T3, the compound was classed as inactive.
The corresponding values for `N#Cc1cc(C2=Nc3ccc(Br)cc3NC(=O)C2)ccn1` are -3.76%, 4.97%, 4.39% and “inactive”.
For `COC(=O)c1ccc(N2CCN(C)CC2)c(NC(=O)c2cccc(OC)c2)c1`, the max response in the test with CRL-7250 was -14.2%; with HaCat [1] it was -1.79%; in the test on KB-3-1, -6.24%; in the test with NIH3T3 it was 3.28%.
Consider `C=C(C(=O)O)[C@@H]1CC=C(CCC(C)=O)[C@@H](C)CC1`, for which the max response was -0.888% in the test on CRL-7250, -4.33% in the test on HaCat [1], -14.7% with KB-3-1 and -3.55% in the test on NIH3T3.
For the compound `COc1cc(NC(=O)c2cc(C3CC3)on2)c(OC)cc1Cl`, the max response in the test on CRL-7250 was -0.243%; in the test on HaCat [1] it was -5.44%; with KB-3-1, 7.13%; in the test on NIH3T3, -5.84%.
In the case of `COc1ccccc1-c1ccc(-c2cn(C(=O)N3CCCCC3Cc3ccccc3)nn2)cc1` (centres undefined), the outcome with CRL-7250 and with NIH3T3 was inactive. The max response was -29.9% with HaCat [1] and 1.87% with KB-3-1.
As to `Cc1ccc(CNc2ncnc3ccc(-c4ccc(CO)o4)cc23)o1`, the max response with CRL-7250 is -10.7%; in the test with KB-3-1, 8.1%; with NIH3T3, -6.8%. Further, the Potency with HaCat [1] was 16.4 µM (active).
In the case of `C/C(=C\Cc1c(O)c(Cl)c(C)c(C=O)c1O)CC/C=C(\C)[C@H]1CC(=O)C(C)(C)O1`, the max response in the test with CRL-7250 is -27.3%; in the test with HaCat [1], -8.07%; in the test on KB-3-1, -27.9%; in the test with NIH3T3, -17.5%.
`CC(=O)O[C@H]1C[C@@](O)(C(C)C)[C@@H]2[C@@H](OC(=O)c3ccc(O)cc3)CC(C)=CC[C@@]12C`: the max response in the test with CRL-7250 was 3.65%; with HaCat [1] it was -1.16%; in the test with KB-3-1, 6.43%; in the test with NIH3T3, -25.3%.
Taken in the same sequence, the figures for `CC1=C(C(=O)OC2CCCCC2)C(c2ccc([N+](=O)[O-])cc2)C2=C(CC(C)(C)CC2=O)N1` (centres undefined) were 1.32%, -9.38%, -12% and -3.56%.
`CCC(C)C(=O)O[C@H]1[C@@H](OC(=O)c2ccoc2)C[C@](C)(O)[C@]23OC(C)(C)[C@H](C[C@H](OC(=O)c4ccoc4)[C@]12COC(C)=O)[C@H]3OC(C)=O` (some centres undefined): the max response in the test with CRL-7250 is -11%; with HaCat [1], -1.74%; with KB-3-1, 3.34%. Besides, in the test with NIH3T3, the result was inactive.
For `CCn1nc(C2CCN(C(=O)CCO)CC2)nc1-c1cnc(N)c(-c2nnc(C(C)(C)C)o2)n1`, the values for the max response with CRL-7250 and in the test with KB-3-1 were -9.09% and 9.1%, respectively. In addition, the values for the Potency in the test on HaCat [1] and in the test on NIH3T3 were 3.66 µM (active) and 8.2 µM (active), respectively.
Regarding `C/C(=C/CO)CCC1C(C)CCC2C(C)(C)CCCC12C` (centres undefined), the max response was -3.35% with CRL-7250, -18.8% with HaCat [1], 6.99% in the test on KB-3-1 and 1.98% in the test on NIH3T3.
As to `CCOc1ccc(Cc2nc(-c3c(C)nc4ccccn34)cs2)cc1`, the Potency with CRL-7250 was 51.7 nM (active); with KB-3-1, 0.0259 µM (active); in the test with NIH3T3 it was 0.0461 µM (active). For the same compound, the max response in the test with HaCat [1] was -17.5%.
Turning to `CN1CCc2cc3c(cc2C(=O)Cc2cc4c(cc2C1)OCO4)OCO3`, the outcome in the test with CRL-7250, with KB-3-1 and with NIH3T3 was inactive. The max response in the test with HaCat [1] was -8.11%.
In the case of `O=C(c1ccc(F)cc1)N1CCCC(c2nc(-c3ccc(F)cc3)no2)C1` (centres undefined), the max response was -19.5% with CRL-7250, -5.25% with HaCat [1], -21.6% in the test with KB-3-1 and -12.8% in the test on NIH3T3.
With `Cn1cc(-c2ccc(F)c(C(F)(F)F)c2)nc1C1CCN(c2ncnc3[nH]ncc23)CC1`, the max response with CRL-7250 was -0.425%; in the test with HaCat [1], -21.3%; in the test with KB-3-1 it was 0.816%; in the test on NIH3T3, 1.5% and -4.9%.
With `N#Cc1cccc(C(=O)Nc2cc(-c3ccccc3)nn2-c2ccccc2)c1`, the max response was 1.2% in the test with CRL-7250, 1.42% in the test on HaCat [1], -17% in the test with KB-3-1 and -3.88% in the test with NIH3T3.
On to `CC1(C)CC[C@]2(C(=O)O)[C@H](O)C[C@]3(C)C(=CCC4[C@@]5(C)CC[C@H](O[C@@H]6O[C@H](CO[C@@H]7OC[C@H](O)[C@H](O)[C@H]7O[C@@H]7OC[C@H](O)[C@H](O)[C@H]7O)[C@@H](O)[C@H](O)[C@H]6O)C(C)(C)C5CC[C@]43C)[C@@H]2C1` (some centres undefined), for which the result in the test with CRL-7250, with HaCat [1] and with KB-3-1 was inactive. In addition, the max response in the test with NIH3T3 is -3.93%. Further, the outcome in the test on HACAT [2] is “inactive [at 9.27 µM]”.
